Laboratory results: PubChem BioAssay AID651561 (Sanford-Burnham Center for Chemical Genomics, 2012)
Some of the results follow. Activity calls are given as the source filed them. Cut-off read from the data, not from the text of the source: active = IC50 below about 20 µM; inactive = the rest.

assay: mitochondrial permeability transition pore inhibitors, dose response, biochemical, absorbance, uHTS hits (AID 651561); conditions: isolated mitochondria swelling

| Compound | IC50 |
| --- | --- |
| CN(C)Cc1ccccc1C1(O)c2ccccc2CSc2ccccc21 (stereo not drawn) | 13.4 µM (active) |
| CCOC(=O)c1c(NC(=O)CSc2cn(CC)c3ccccc23)sc2c1CCC2 | > 100 µM (inactive) |
| Fc1ccc(N2N=C(c3cccs3)CC2c2ccco2)c(F)c1 (stereo not drawn) | 51.9 µM (inactive) |
| Cc1nn(Cc2ccccc2)c2c1C(c1ccccc1)C(C#N)=C(N)O2 (stereo not drawn) | 25.9 µM (inactive) |
| Cc1cc(C)c(NC(=O)C[N+](C)(C)CC(O)COc2cccc3ccccc23)c(C)c1 (stereo not drawn) | 3.67 µM (active) |
| O=C(COC(=O)c1ccccc1NC(=O)c1ccco1)Nc1ccc2c(c1)OC(F)(F)O2 | 23.5 µM (inactive) |
| NC[C@H](Cc1ccccc1)NCCc1cc(C(F)(F)F)cc(C(F)(F)F)c1 | 12 µM (active) |
| N=c1n(Cc2ccc(Cl)cc2)c2ccccc2n1CC(O)c1ccco1 (stereo not drawn) | 5.87 µM (active) |
| Clc1ccc(-c2cc(C3CCNCC3)[nH]n2)c(Cl)c1 | 11.7 µM (active) |
| CN(C)Cc1ccc(F)cc1Sc1cc(Cl)ccc1Cl | 45 µM (inactive) |
| O=C(Nc1cccc(-c2cccc(Cl)c2)c1)C1CCN(C2CCC2)CC1 | 5.2 µM (active) |
| Cc1ccc(-c2noc(CCC(=O)Nc3ccccc3N3CCN(C)CC3)n2)cc1 | 18.8 µM (active) |
| C[C@@H](CN1CCC[C@H]1CN1C(N)=NC[C@@H]1Cc1ccccc1)N1C[C@@H](Cc2ccccc2)N(CCCC2CCCC2)C1=N | 3.54 µM (active) |
| CCCCCCCCCCCCN1C(=O)CSC1c1cccnc1 (stereo not drawn) | 9.05 µM (active) |
| O=C(c1ccc(Cl)cc1)c1ccc(OCC(O)CN2CCCCC2)cc1 (stereo not drawn) | 17.4 µM (active) |
| COc1ccc2sc(N(CCCN(C)C)C(=O)c3ccc(S(=O)(=O)N(C)C4CCCCC4)cc3)nc2c1 | 7.47 µM (active) |
| CCCCc1nc(NCCN)c(C#N)c2c1CSC(C)(C)C2 | 13.3 µM (active) |

| Compound | IC50 |
| --- | --- |
| Brc1ccc(CSc2ccc(-c3ccco3)nn2)cc1 | > 100 µM (inactive) |
| COc1ccc(/C=C(/CC(=O)Nc2ccc(C)cc2)c2nc3ccccc3s2)cc1 | 45.4 µM (inactive) |
| CCCC(C(=O)OCCN(CC)CC)(c1ccccc1)c1ccccc1 | 12.5 µM (active) |
| O=C(NC1CCN(Cc2ccccc2)CC1)c1cc(Br)c(Br)[nH]1 | > 100 µM (inactive) |
| O=C(Nc1cccc(C(F)(F)F)c1)c1ccc(N2CCNCC2)c([N+](=O)[O-])c1 | 8.28 µM (active) |
| CN1CCC[C@@H]1CCO[C@](C)(c1ccccc1)c1ccc(Cl)cc1 | 8.66 µM (active) |
| CC1(C)CC(=O)c2sc(N)nc2C1 | > 100 µM (inactive) |
| CCCCOC(=O)CNc1nnc(SCC(=O)OCC)[nH]c1=O | > 100 µM (inactive) |
| FC(F)(F)COc1nc(N2CCCCC2)nc(N2CCNCC2)n1 | 18.9 µM (active) |
| CCNCCC(=O)N1c2ccccc2Sc2ccc(NC(=O)OCC)cc21 | 32.7 µM (inactive) |
| CCCC[C@@H]1CN=C(N)N1CCc1cc(C(F)(F)F)cc(C(F)(F)F)c1 | 6.67 µM (active) |
| CCCc1[nH]nc2c1C(c1c(C)nn(-c3ccccc3)c1Cl)C(C#N)=C(N)O2 (stereo not drawn) | > 100 µM (inactive) |
| Cc1ccc2c(c1)C1CN(C)CCC1N2S(=O)(=O)c1ccc(Oc2ccc([N+](=O)[O-])cc2)cc1 (stereo not drawn) | 17.5 µM (active) |
| CCCCOc1ccc(CSC(=N)N)cc1[N+](=O)[O-] | 6.05 µM (active) |
| NC(N)=N/N=C/c1ccc(Cl)c([N+](=O)[O-])c1 | 7.68 µM (active) |
| COCCn1c(CN2CCC(Cc3ccccc3)CC2)nc2c1c(=O)n(C)c(=O)n2C | 3.99 µM (active) |
